Experimental data: PubChem BioAssay (NCI)
Compounds without any hit were thinned out: in the full panel of roughly 83,000, 20% have a hit.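 48-hour exposure, single concentration, 96-well plates; percent growth endpoint where 0 means no net growth. Active: below 10.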 Calls of active or inactive are those of the source.

What follows are compounds tested on NCI/ADR-RES ovarian (assay: NCI-60 one-dose screen, 48 h (100 = growth as untreated, 0 = no growth, -100 = all killed)). Conditions: 10 µM unless noted.

SMILES | growth
C=C1C(=O)O[C@H]2[C@H]1CC/C(COC(=O)/C=C\C(=O)O)=C\CC[C@@]1(C)O[C@@H]21 | 101% (inactive)
CCCCC1CCc2cccc3c(SCC(=O)N(C)c4ccc(Cl)cc4)cc[n+]1c23 (centres undefined) | 110% (inactive)
O=C(c1nc2ccccc2[nH]1)C1C(c2cccc([N+](=O)[O-])c2)C2CC3CCCCC3N2[C@@]12C(=O)Nc1cc(Cl)ccc12 (some centres undefined) | 39.7% (inactive)
O=C1/C(=C/c2ccc(O)cc2)COc2ccc(O)cc21 | 98.7% (inactive)
O=C1/C(=C/c2ccc(O)cc2)COc2ccc(O)c(O)c21 | 27.2% (inactive)
COc1cc2nc(NC3CCCC3)nc(NC3CCN(C(C)C)CC3)c2cc1OC | 101% (inactive)
Cc1ccccc1CNC(=O)C1CN(c2ccc(Cl)cc2)N(c2ccc(Cl)cc2)C1=O (centres undefined) | 84.3% (inactive)
COc1cc(C2CC(c3ccc(Nc4nc(NCCO)nc(N5CCOCC5)n4)cc3)=NN2c2cc(Cl)cc(Cl)c2)cc(OC)c1OC (centres undefined) | 48.8% (inactive)
O=C(c1nc2ccccc2[nH]1)C1C(c2ccc([N+](=O)[O-])cc2)C2CC3CCCCC3N2[C@@]12C(=O)Nc1cc(Cl)ccc12 (some centres undefined) | 29.2% (inactive)
O=C(Cn1cc(COc2ncnc3c2cnn3-c2ccccc2)nn1)Nc1cccc2ccccc12 | 94.8% (inactive)
CN1C(=O)N(C)C2Nn3c(s/c(=C\c4ccc(Cl)cc4Cl)c3=O)=NC21 (centres undefined) | 35.6% (inactive)
O=Cc1cc2ccccc2nc1Nc1nccs1 | 77% (inactive)
O=C1/C(=C/c2cccc(O)c2)COc2ccc(O)cc21 | 96.7% (inactive)
COc1cc2nc(NC3CCC3)nc(NC3CCN(C(C)C)CC3)c2cc1OC | 96.9% (inactive)
O=C(c1nc2ccccc2[nH]1)C1[C@@H](c2cccc(O)c2)C2CC3CCCCC3N2[C@@]12C(=O)Nc1cc(Cl)ccc12 (some centres undefined) | 85.2% (inactive)
CCN1C(=O)N(c2ccccc2)C2NN=c3s/c(=C4\C(=O)N(C(C)C)c5ccccc54)c(=O)n3C21 (centres undefined) | 15.7% (inactive)
Cc1sc2ncn(CC(=O)Nc3ccc(S(N)(=O)=O)cc3)c(=O)c2c1C | 105% (inactive)
COC(=O)c1c2c(c(C)[n+]([O-])c1C)C(=O)C(NCc1ccc(F)c(F)c1)=CC2=O | -6.62% (active)
CNCCNc1nc2ccccc2c2c(=O)c3cccc(OC)c3sc12 | 37.5% (inactive)
CNCCNc1nc2ccccc2c2c(=O)c3cccc(C)c3sc12 | 44.6% (inactive)

SMILES | growth
COc1cc(/C=C2\Oc3cc(OCCCN4CCCC4)ccc3C2=O)cc(OC)c1 | 80.8% (inactive)
COC(=O)[C@H](NC(=O)C1(C)CCC[C@]2(C)[C@H]3C[C@H]4C(C(C)C)=C[C@]3(CC[C@@H]12)[C@@H]1C(=O)CCC(=O)[C@@H]14)C(C)C (some centres undefined) | 96.1% (inactive)
COc1cc(/C=C2\CN(C)C/C(=C\c3cc(CN4CCCCC4)c(O)c(OC)c3)C2=O)cc(CN2CCCCC2)c1O | 70.7% (inactive)
O=S(=O)(Nc1ncccn1)c1ccc(NC2Nc3nc4ccccc4nc3S2)cc1 (centres undefined) | 99.6% (inactive)
O=C1CCC(N2C(=O)c3cccc(NCCCCCCOc4ccc(Nc5nccc(Nc6ccccc6)n5)cc4)c3C2=O)C(=O)N1 (centres undefined) | 79.2% (inactive)
Cc1c(-c2csc(-n3nc(C(F)(F)F)cc3C(F)(F)F)n2)no[n+]1[O-] | 105% (inactive)
O=C(NCc1ccccc1)C1CN(c2ccc(Cl)cc2)N(c2ccc(Cl)cc2)C1=O (centres undefined) | 69.9% (inactive)
c1ccc2c(c1)oc1cc3sccc3nc12 | 102% (inactive)
CCCCC1COc2cccc3c2N1C=C/C3=C\C(=O)N(C)c1ccccc1 (centres undefined) | 86.4% (inactive)
COc1cc(/C=C/C(=O)c2ccc(Nc3nc(NCCO)nc(N4CCOCC4)n3)cc2)cc(OC)c1OC | 53.7% (inactive)
Cc1cccc2c(=O)c3c(sc12)c(NCCCNCCO)nc1ccccc13 | 60.5% (inactive)
COc1cc(/C=C2\CN(C)C/C(=C\c3cc(CN4CCCC4)c(O)c(OC)c3)C2=O)cc(CN2CCCC2)c1O | 100% (inactive)
O=C(/C=C/c1ccc(C(F)(F)F)cc1)c1ccc(Nc2nc(NCCO)nc(N3CCOCC3)n2)cc1 | 74.7% (inactive)
NCCOc1ccccc1/C=C1\c2ccccc2-c2ccc([N+](=O)[O-])cc21 | 23.5% (inactive)
O=C(/C=C/c1ccc(F)cc1)c1ccc(Nc2nc(NCCO)nc(Nc3ccc(Cl)cc3)n2)cc1 | 87.2% (inactive)
O=c1oc2ccc(Br)cc2c(=O)n1-c1ccc(Br)cc1F | 2.87% (active)
NCCNc1nc2ccccc2c2c(=O)c3cc(F)cc(Cl)c3sc12 | -44.9% (active)
CCCN1CCN(c2ccc3nc(-c4ccc5nc(-c6cc(OC)ccc6OC)[nH]c5c4)[nH]c3c2)CC1 | 111% (inactive)
Cc1ccc(C2CC(c3ccc(Nc4nc(NCCO)nc(Nc5ccc(Cl)cc5)n4)cc3)=NN2c2cc(Cl)cc(Cl)c2)cc1 (centres undefined) | 105% (inactive)
